Results published in PubChem BioAssay (Tox21).
Where “and” joins values, the source holds several entries; their conditions need not be identical. Identical values can stand only once. Inconclusive results are not listed. Entries that show only a call come without a potency. Unmarked numbers belong to inactive results. Calls of active or inactive are those of the source. The call rests on the fitted dose curve; in most records, active means well fitted activation curve with a large enough effect in the repeat runs; inconclusive means weak or mixed curves; inactive means flat fitted curve, though single readings scatter.

assay: A CellTox Green Cytotoxicity Assay to monitor cytotoxicity in HepG2 cells - 40 hour (AID 1224879); details: CellTox Green fluorescence; series mostly up to 76.8 µM; further: nearly all actives have a fitted effect of over 40% in size
Source text: National Center for Advancing Translational Sciences [NCATS]
NIH Chemical Genomics Center [NCGC]
U.S. Environmental Protection Agency [EPA]
National Institutes of Environmental Health Sciences [NIEHS]
National Toxicology Program [NTP]
Cell-based models are critical for drug discovery. Determining the natural cytotoxic effects resulting from test compounds is an essential research activity. A CellTox Green Cytotoxicity Assay to monitor cytotoxicity in real time of continues cell culture during 40 hours of the compound treatment was used to screen Tox21 10K library compounds in HepG2 cells. CellTox Green Cytotoxicity Assay is a nonlytic, homogeneous, biofluorescent method to measure cytotoxicity in cell culture after experimental manipulation. The assay system uses a proprietary asymmetric cyanine dye that is excluded from viable cells but preferentially stains the dead cell's DNA. […] Viable cells produce no appreciable increases in fluorescence. Therefore, the fluorescence signal produced by the binding interaction with dead cell DNA is proportional to cytotoxicity.
The mixture of HepG2 cell suspension and reagents were dispensed at 600cells/6 ul/well in 1536-well tissue culture treated black solid bottom plates using a Multidrop dispenser. After the assay plates were incubated at a 37 C/5% CO2 incubator for 5 hours, 23 nL of compounds dissolved in DMSO, positive and negative controls was transferred to the assay plate by a pintool work station. The plates were incubated at 37 C for 40 hours. The fluorescence intensity were measured at 0h, 8h, 16h, 24h, 32h and 40h time points using ViewLux plate reader during compound treatment.
Potency means the concentration at half of the fitted maximal effect.

| SMILES | Potency | cytotoxicity increase |
| --- | --- | --- |
| CCCCC/C=C\C/C=C\CCCCCCCC(=O)O | inactive |  |
| C1CCC(SSC2CCCCC2)CC1 | inactive |  |
| CCC(C)(CCC(C)C)C(=O)[O][Sn]([CH3])([CH3])[O]C(=O)C(C)(CC)CCC(C)C (stereo not given) | inactive |  |
| OC/C=C/CO | inactive |  |
| COCCOc1cc2cc(C(=O)NC3CCN(C(C)C)CC3)n(CC(=O)Nc3ccc(Cl)cn3)c2cn1 | inactive |  |
| CC1=Nc2ccccc2C1(C)C | 38.9 µM (active) |  |
| O=C(O)c1cccc(C(F)(F)F)c1 | inactive |  |
| O=C(O)Cc1ccccc1Nc1c(Cl)cccc1Cl | inactive |  |
| OCC(F)(F)F | inactive |  |
| C=C(C)C(=O)OCCCCCCCCCC | inactive |  |
| O=C(/C=C/c1ccccc1)OC/C=C/c1ccccc1 | inactive |  |
| NC(=O)c1cccc([N+](=O)[O-])c1 | inactive |  |
| CCCC[P+](C)(CCCC)CCCC | inactive |  |
| Cc1cc(C)c(/C=C2\C(=O)Nc3ccccc32)[nH]1 | 19 µM (active) |  |
| CC(C)(C)NSc1nc2ccccc2s1 | inactive |  |
| Nc1ccc(Oc2ccc(Cl)cc2)cc1 | inactive |  |
| Cc1c(N)cccc1C(F)(F)F | inactive |  |
| O=C1c2ccccc2C(=O)N1SC1CCCCC1 | 24.5 µM (active) |  |
| CCCCCCCC | inactive |  |
| O=C1CCc2cc(OCCCCc3nnnn3C3CCCCC3)ccc2N1 | inactive |  |

| SMILES | Potency | cytotoxicity increase |
| --- | --- | --- |
| c1ccsc1 | inactive |  |
| CC(C)(C)C1CCC(=O)CC1 | inactive |  |
| O=c1oc2cc(O)ccc2c2oc3cc(O)ccc3c12 | inactive |  |
| CCc1cccc(CC)c1NC(=O)CN(CC(=O)O)CC(=O)O | inactive |  |
| CCC(CC)(CC(=O)Nc1cccc(/C=C/c2nc(C3CCC3)cs2)c1)C(=O)O | inactive |  |
| Nc1nc(N)nc(-c2cc(Cl)ccc2Cl)n1 | inactive |  |
| O=C(O)c1cc(-c2ccc(F)cc2F)ccc1O | inactive |  |
| S=c1nccc[nH]1 | inactive |  |
| NC[C@H]1O[C@H](O[C@H]2[C@H](O[C@@H]3O[C@H](CO)[C@@H](O)[C@H]3O)C(O)[C@H](N)C[C@@H]2N)[C@H](N)[C@@H](O)[C@@H]1O (stereo not given in full) |  | 9.38% [at 6.97 µM] |
| CCCCCCCCCCCCCCCC[N+](C)(C)CC | 15.5 µM (active) and 19 µM (active) |  |
| CC(C)(C)c1ccc(C(O)CCCN2CCC(C(O)(c3ccccc3)c3ccccc3)CC2)cc1 (stereo not given) | 5.35 µM (active) |  |
| COc1c(C)c2c(c(O)c1C/C=C(\C)CCC(=O)OCCN1CCOCC1)C(=O)OC2 | inactive |  |
| FC(F)(F)c1cccc(Cl)c1 | inactive |  |
| Cc1cc(C(C#N)c2ccc(Cl)cc2)c(Cl)cc1NC(=O)c1cc(I)cc(I)c1O (stereo not given) | inactive |  |
| Cc1ccc(C)cc1 | inactive |  |
| OC1CCCc2ccccc21 (stereo not given) | inactive |  |
| CCC(C)[O-].CCC(C)[O-].CCOC(=O)/C=C(/C)[O-].[Al+3] | inactive |  |
| CC(C)(c1cc(Br)c(OCC(Br)CBr)c(Br)c1)c1cc(Br)c(OCC(Br)CBr)c(Br)c1 (stereo not given) | inactive |  |
| O=c1[nH]c2ccccc2n1CCCN1CCN(C(c2ccccc2)c2ccccc2)CC1 | 23.9 µM (active) |  |
| O=C1CCc2ccc(OCCCCN3CCN(c4cccc(Cl)c4Cl)CC3)cc2N1 | 26.8 µM (active) |  |
